According to PubChem BioAssay:
Activity calls are given as the source filed them.

Assays:
[1] = small molecules captured by biotinylated probe aFSTL3 – biochemical, small-molecule microarray, fluorescence 635/667, stem cell growth factor project, primary screen (AID 1064); details: higher = more signal;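 further: measures binding of the biotinylated anti-FSTL3 antibody to printed compounds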
[2] = binders from COS7 lysate, DM2A8 probe, primary screen, torsin A project, cell lysate, small-molecule microarray, fluorescence 635/667 (AID 1065); details: higher = more signal, COS7 lysate expressing mutant human TOR1A
[3] = small molecules captured by biotinylated probe aFGF2 – biochemical, small-molecule microarray, fluorescence 635/667, stem cell growth factor project, primary screen (AID 1067); details: higher = more signal;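 further: measures binding of biotinylated aFGF2 protein to printed compounds on slides; z-score merges feature fluorescence and signal-to-noise across triplicate slides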
[4] = small molecules captured by biotinylated probe aFGF10 – biochemical, small-molecule microarray, fluorescence 635/667, stem cell growth factor project, primary screen (AID 1071); details: higher = more signal;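 further: score merges 667 nm spot intensity and signal to noise from triplicate slides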
[5] = molecular target: Neurogenic locus notch homolog protein 2 (Homo sapiens) (UniProt Q04721); experiment: small molecules binding Notch2 protein – biochemical, small-molecule microarray, 635 nm fluorescence, stem cell growth factors, primary screen (AID 1073); details: higher = more signal
[6] = molecular target: Pro-neuregulin-1, membrane-bound isoform (Homo sapiens) (UniProt Q02297); experiment: small molecules binding neuregulin-1 protein – biochemical, small-molecule microarray, fluorescence 635/667, psychiatric disease protein project, primary screen (AID 1075); details: NRG1 binding, 635 nm fluorescence, higher = more signal;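 further: score combines 667 nm spot fluorescence with signal to noise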
[7] = test system: Neuregulin-1 EGF-like domain; experiment: small molecules binding NRG1 EGF domain – biochemical, small-molecule microarray, 635 nm fluorescence, primary screen (AID 1081); details: higher = more signal;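 further: binding of the protein to compounds printed on small-molecule microarray slides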
[8] = FRG1 expression reporter modulators in myotubes – cell-based, C2C12 myotubes, firefly/Renilla luciferase, luminescence, FRG1 inhibition for FSHD, primary screen (AID 1084); details: FRG1 promoter luciferase, higher = more signal, called active from +8 up or from −8 down
[9] = small molecules captured by biotinylated probe aFST – biochemical, small-molecule microarray, fluorescence 635/667, stem cell growth factor project, primary screen (AID 1086); details: higher = more signal;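 further: score merges 667 nm fluorescence with signal-to-noise of each printed compound spot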
[10] = binders of probe aHhip on microarray, primary screen, stem cell growth factor project, biochemical, small-molecule microarray, fluorescence 635/667 (AID 1087); details: higher = more signal;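 further: score merges spot fluorescence at 667nm with spot signal to noise ratio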

Neurogenic locus notch homolog protein 2 (Homo sapiens), sequence (Q04721 whole entry, looked up, canonical isoform): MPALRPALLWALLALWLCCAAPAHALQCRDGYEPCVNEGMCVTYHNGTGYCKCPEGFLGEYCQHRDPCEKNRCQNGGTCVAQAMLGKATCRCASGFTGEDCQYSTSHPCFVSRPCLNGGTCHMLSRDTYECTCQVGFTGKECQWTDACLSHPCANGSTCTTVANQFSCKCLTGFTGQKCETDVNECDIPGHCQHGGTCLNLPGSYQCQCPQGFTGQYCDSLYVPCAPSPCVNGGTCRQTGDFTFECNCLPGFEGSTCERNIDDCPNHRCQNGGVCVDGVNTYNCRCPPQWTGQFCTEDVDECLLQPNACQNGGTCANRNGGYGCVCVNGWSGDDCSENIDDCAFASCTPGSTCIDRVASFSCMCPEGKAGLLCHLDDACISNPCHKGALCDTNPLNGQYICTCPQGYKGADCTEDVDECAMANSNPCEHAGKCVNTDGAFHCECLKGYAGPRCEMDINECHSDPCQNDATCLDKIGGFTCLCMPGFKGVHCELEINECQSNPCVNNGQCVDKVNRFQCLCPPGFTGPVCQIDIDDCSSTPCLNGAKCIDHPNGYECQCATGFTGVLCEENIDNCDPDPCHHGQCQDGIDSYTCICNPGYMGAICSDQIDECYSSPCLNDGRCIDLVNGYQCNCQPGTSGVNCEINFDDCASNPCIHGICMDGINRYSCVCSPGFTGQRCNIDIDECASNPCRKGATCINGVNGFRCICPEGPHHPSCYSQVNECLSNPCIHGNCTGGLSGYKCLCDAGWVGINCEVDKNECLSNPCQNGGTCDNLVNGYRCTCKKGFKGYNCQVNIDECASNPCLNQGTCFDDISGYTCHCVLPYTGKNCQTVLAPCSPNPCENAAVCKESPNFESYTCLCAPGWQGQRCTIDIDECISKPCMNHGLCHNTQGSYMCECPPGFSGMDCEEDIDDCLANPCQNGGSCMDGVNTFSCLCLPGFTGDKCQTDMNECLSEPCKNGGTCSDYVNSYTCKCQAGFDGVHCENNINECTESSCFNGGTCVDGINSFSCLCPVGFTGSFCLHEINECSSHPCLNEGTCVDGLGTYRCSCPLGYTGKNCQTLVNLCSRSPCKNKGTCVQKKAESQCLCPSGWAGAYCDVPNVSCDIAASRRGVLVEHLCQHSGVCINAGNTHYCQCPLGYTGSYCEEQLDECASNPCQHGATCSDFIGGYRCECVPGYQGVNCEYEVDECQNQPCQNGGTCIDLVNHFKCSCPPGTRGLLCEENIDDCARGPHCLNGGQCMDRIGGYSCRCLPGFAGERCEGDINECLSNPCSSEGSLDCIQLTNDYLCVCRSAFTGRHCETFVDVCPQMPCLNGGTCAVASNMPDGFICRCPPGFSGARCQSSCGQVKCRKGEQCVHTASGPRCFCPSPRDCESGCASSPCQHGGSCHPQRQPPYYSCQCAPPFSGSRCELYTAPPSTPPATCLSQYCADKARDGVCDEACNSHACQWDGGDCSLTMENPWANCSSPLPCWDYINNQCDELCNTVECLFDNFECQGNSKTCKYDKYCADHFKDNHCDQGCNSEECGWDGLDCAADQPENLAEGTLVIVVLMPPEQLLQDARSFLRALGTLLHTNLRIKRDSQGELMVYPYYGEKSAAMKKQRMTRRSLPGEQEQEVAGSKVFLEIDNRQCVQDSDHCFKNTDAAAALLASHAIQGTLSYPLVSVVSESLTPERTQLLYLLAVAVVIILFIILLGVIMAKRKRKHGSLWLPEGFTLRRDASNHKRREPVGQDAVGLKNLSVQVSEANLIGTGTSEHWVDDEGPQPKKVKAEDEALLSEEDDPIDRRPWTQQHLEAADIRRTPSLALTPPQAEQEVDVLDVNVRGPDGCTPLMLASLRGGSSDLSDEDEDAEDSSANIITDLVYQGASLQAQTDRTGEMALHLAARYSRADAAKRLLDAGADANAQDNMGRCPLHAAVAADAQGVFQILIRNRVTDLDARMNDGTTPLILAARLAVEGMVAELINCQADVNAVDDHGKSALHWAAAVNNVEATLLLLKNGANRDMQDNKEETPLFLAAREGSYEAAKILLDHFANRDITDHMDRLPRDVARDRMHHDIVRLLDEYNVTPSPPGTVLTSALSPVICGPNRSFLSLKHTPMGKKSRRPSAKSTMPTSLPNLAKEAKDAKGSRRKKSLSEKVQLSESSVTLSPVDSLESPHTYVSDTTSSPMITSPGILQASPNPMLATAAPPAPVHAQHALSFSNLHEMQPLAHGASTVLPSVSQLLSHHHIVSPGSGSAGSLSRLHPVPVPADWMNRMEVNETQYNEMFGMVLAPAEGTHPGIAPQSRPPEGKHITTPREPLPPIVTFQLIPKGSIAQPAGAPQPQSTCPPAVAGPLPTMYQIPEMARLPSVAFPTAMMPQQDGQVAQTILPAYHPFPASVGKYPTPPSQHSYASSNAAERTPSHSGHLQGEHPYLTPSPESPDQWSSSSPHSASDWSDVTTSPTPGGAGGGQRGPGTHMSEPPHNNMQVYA
Pro-neuregulin-1, membrane-bound isoform (Homo sapiens), sequence (Q02297 whole entry, looked up, the tested form may be a part, canonical isoform): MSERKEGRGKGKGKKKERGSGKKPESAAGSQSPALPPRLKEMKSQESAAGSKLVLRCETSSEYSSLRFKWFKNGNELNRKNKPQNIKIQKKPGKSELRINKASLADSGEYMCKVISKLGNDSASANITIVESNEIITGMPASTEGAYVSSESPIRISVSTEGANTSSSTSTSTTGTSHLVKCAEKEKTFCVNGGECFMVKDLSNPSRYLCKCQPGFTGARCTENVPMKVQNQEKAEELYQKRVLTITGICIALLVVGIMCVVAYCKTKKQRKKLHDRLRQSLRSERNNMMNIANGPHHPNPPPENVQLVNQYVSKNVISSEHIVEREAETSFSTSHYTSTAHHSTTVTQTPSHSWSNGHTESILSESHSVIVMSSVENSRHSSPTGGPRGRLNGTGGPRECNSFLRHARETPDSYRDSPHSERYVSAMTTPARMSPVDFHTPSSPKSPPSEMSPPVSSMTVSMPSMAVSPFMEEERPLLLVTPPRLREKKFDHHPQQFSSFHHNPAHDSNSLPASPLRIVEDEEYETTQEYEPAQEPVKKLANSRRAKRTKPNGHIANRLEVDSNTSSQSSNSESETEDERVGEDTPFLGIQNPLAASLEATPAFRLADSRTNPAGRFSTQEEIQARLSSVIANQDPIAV

Row | Structure (SMILES) | composite z-score [1] | composite z-score [2] | composite z-score [3] | composite z-score [4] | composite z-score [5] | composite z-score [6] | composite z-score [7] | z-score [8] | composite z-score [9] | composite z-score [10]
1 | COC(=O)C(CC#Cc1ccc2c(c1)[C@]1(C(=O)N2)[C@H](c2ccc(O)cc2)N2[C@H](c3ccccc3)[C@H](c3ccccc3)OC(=O)[C@H]2[C@@H]1C(=O)N1CCCCCCC1)C(=O)OC | 3.08 | 0.716 | 0.61 | 0.156 | 1.08 | 1.19 | 1.19 | -0.546 (inactive) | 2.44 | 0.17
2 | CC(C)CCC[C@@H](C)[C@H]1CC[C@@]2(C)C3=C(CC[C@]12C)[C@@]1(C)CC[C@H](OC(=O)c2ccccc2)C(C)(C)C1CC3 (stereo not given in full) | -0.438 | 0.299 | -0.0916 | 0.157 | 0.474 | 0.0304 | -0.0239 | -0.374 (inactive) | 0.526 | 0.93
3 | C=CCC(OC(C)=O)[C@@H]1[C@@H](N(Cc2ccc(-c3ccccc3)cc2)C(=O)c2ccc(C)cc2)c2cc(OCCCO)ccc2N1C(=O)Cc1ccc2ccccc2c1 (stereo not given in full) | -0.377 | -0.221 | -0.107 | 0.0733 | 0.0573 | -0.283 | -0.422 | -2.08 (inactive) | 0.203 | -0.134
4 | C=CCNC(=O)[C@@H]1[C@H]2C(=O)O[C@H](c3ccccc3)[C@H](c3ccccc3)N2[C@H](c2ccc(OCCO)cc2)[C@@]12C(=O)N(C(=O)OCCOC)c1ccc(C#CCCO)cc12 | -0.209 | -0.28 | -0.0203 | 0.508 | 1.33 | 1.24 | 1.19 | -0.0789 (inactive) | 0.273 | -0.164
5 | CN1C(=O)C2C(C1=O)C1C=C(CCCO)C2C(c2cccs2)N1Cc1cc2c(cc1Br)OCO2 (stereo not given) | -0.262 | 0.725 | 0.131 | 0.645 | 1.62 | 2.19 | 1.28 | -3.26 (inactive) | 1.6 | -0.109
6 | CN1C(=O)[C@@H]2[C@@H](CC(COc3ccccc3)=C([C@H](O)CCc3ccccc3)[C@@H]2CO)C1=O | -0.138 | 0.342 | -0.103 | -0.195 | -0.492 | -0.207 | -0.0233 | -2.39 (inactive) | -0.167 | -0.236
7 | [N-]=[N+]=Nc1ccccc1C[C@@]1(C(=O)O)N=C(c2ccc(OCCCO)cc2)O[C@@H]1c1ccccc1N=[N+]=[N-] | 0.943 | 0.211 | 0.0171 | 0.325 | 1.37 | 1.95 | 1.21 | -0.22 (inactive) | 1.36 | -0.283
8 | Cc1ccc(S[C@]2(C(=O)NC(C)C)CC(=O)N(C(C)C)[C@@H]2c2ccc(CO)cc2I)cc1 | -0.244 | -0.242 | -0.0272 | 0.145 | 0.0213 | 0.637 | 1.05 | -0.13 (inactive) | -0.198 | 0.0749
9 | O=C1O[C@H](c2ccccc2)[C@H](c2ccccc2)N2[C@H]1[C@@H](C(=O)N1CCCCCCC1)[C@]1(C(=O)Nc3ccc(C#CC4(O)CCCCCC4)cc31)[C@H]2c1ccc(O)cc1 | 3.63 | 1.42 | 0.807 | 0.822 | 1.36 | 1.36 | 1.2 | -2.46 (inactive) | 2.97 | 0.697
10 | NC(=O)[C@H]1[C@@H]2C(=O)O[C@@H](c3ccccc3)[C@@H](c3ccccc3)N2[C@@H](c2ccc(O)cc2)[C@]12C(=O)Nc1ccc(C#CC3=CCCCC3)cc12 | 0.124 | 0.813 | -0.0979 | -0.105 | -0.734 | 1.22 | 1.25 | 1.23 (inactive) | 0.0569 | -0.406
11 | Cc1ccc(N2C(=O)c3ccccc3[C@](C)(C(=O)NCc3ccccc3)[C@@H]2c2ccc(CO)cc2)nc1 | 0.625 | 0.0083 | 0.0898 | -0.369 | -0.378 | 0.64 | 0.635 | 0.101 (inactive) | 0.0665 | 1.07
12 | CN1C(=O)[C@@]2(Cc3ccccc3)N=C(c3ccc(OCCCO)cc3)O[C@H]2c2ccccc21 | 0.331 | 0.295 | 0.0175 | 0.261 | 0.921 | 0.501 | 1.21 | -2.02 (inactive) | 0.511 | -0.156
13 | COCCOC(=O)N1C(=O)[C@@]2(c3ccccc31)[C@H](c1ccc(OCCO)cc1)N1[C@H](c3ccccc3)[C@H](c3ccccc3)OC(=O)[C@H]1[C@@H]2C(=O)N1CCCCCCC1 | 4.01 | 2.82 | 1.05 | 1.52 | 1.86 | 3.07 | 1.54 | -3.1 (inactive) | 3.82 | 2.75
14 | CCOC(=O)C1=C[C@@H](C(C)(C)C)N(S(=O)(=O)c2ccc(C)cc2)[C@H]1c1cccc(Cl)c1 | -0.308 | 0.314 | 0.0526 | 0.666 | 1.54 | 0.831 | 0.979 | -2.24 (inactive) | 0.799 | -0.14
15 | COc1ccc(C(O)C2C=CC3C(=O)N(c4ccccc4)C(=O)C3N2Nc2ccccc2)cc1 (stereo not given) | -0.0234 | 0.316 | 0.142 | 0.979 | 1.66 | 1.93 | 1.31 | -1.07 (inactive) | 0.531 | 0.289
16 | C=CCC(OC(C)=O)[C@@H]1[C@@H](N(Cc2cccc3ccccc23)C(=O)c2ccc(-c3ccccc3)cc2)c2cc(OCCCO)ccc2N1C(=O)c1ccc(-c2ccccc2)cc1 (stereo not given in full) | -0.0061 | 0.356 | -0.06 | 0.0099 | 0.369 | 0.0975 | -0.453 | -0.774 (inactive) | 0.392 | 0.0274
